Experimental data reported in PubChem BioAssay (NCATS).
Records with an inconclusive call do not appear. A call without a number means that no potency is given here. Activity calls are given as the source filed them. Calls come from the whole dose curve; as a rule, active = well fitted inhibition curve with a large enough effect; inconclusive = small, poorly fitted or top-dose-only effect; inactive = flat fitted curve, though single readings scatter.
Potency is the fitted concentration of half-maximal effect.

What follows are compounds tested against Phospholipid hydroperoxide glutathione peroxidase GPX4 (Homo sapiens) (UniProt P36969) (assay: Primary qHTS Assay for Inhibitors of Recombinant Selenoprotein Glutathione Peroxidase 4 (GPX4) (AID 1845192; note: nearly all actives have a fitted effect of over 65% in size)). Conditions: recombinant GPX4, GR-coupled NADPH fluorescence, 15 min; series mostly up to 50 µM.
Sequence of Phospholipid hydroperoxide glutathione peroxidase GPX4 (Homo sapiens) (P36969 whole entry, looked up): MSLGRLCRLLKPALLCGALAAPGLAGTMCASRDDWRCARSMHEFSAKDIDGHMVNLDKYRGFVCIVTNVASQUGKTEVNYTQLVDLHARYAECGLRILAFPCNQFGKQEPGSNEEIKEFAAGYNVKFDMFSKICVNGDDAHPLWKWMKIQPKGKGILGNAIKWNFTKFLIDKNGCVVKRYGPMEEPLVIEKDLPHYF
Description: Assay Provider: Elias S.J. Arner MD PhD.
Department of Medical Biochemistry and Biophysics
Karolinska Institutet, Solna, Stockholm, Sweden
Selenoprotein glutathione peroxidases (GPX), like the ubiquitously expressed GPX1 and the ferroptosis modulator GPX4, enact their antioxidant activities by reducing hydroperoxides using glutathione. […] GPX1 and GPX4 inhibitors have thus shown promise as anti-cancer agents. Existing inhibitors are often promiscuous, or modulate GPX activity only indirectly, so novel direct inhibitors identified through screening against GPX1 and GPX4 could be valuable. Here, we developed optimized glutathione reductase (GR)-coupled GPX assays for the biochemical high-throughput screen (HTS) of almost 12,000 compounds with known mechanisms of action. Initial hits were triaged using a GR counter-screen, assessed for isoform specificity using a separate GPX2 assay, and were assessed for general selenocysteine-targeting activity using a thioredoxin reductase (TXNRD1) assay. With this suite of assays, we identified novel GPX1/GPX2- and GPX4-specific inhibitors and can here present a validated pipeline for future discovery research for selenoprotein-targeting agents.
SEQUENCE No. (e.g., 1, 2, 3, etc.); […] (e.g., Cells, Incubation, Reagent, etc.); VALUE; DESCRIPTION.
1; Reagent 1; 3 uL; 333.33 nM GPx4 enzyme or no enzyme control in 1536-well, black, solid Greiner assay plate.
2; Compound; 25 nL; Kalypsis pin tool (Wako USA) equipped with a 1536-well pin head.
3; Incubation; 30 min; room temperature.
4; Reagent 2; 1 uL; 500 nM GR, 5 mM GSH, 2.5 mM NADPH solution
5; Reagent 3; 1 uL; 2.5 mM CHP in 50% EtOH.
6; Detection; Fluorescence; ViewLux microplate reader, excitation 340 nm and emission 450 nm.
7; Incubation; 15 min; room temperature.
8; Detection; Fluorescence; ViewLux microplate reader, excitation 340 nm and emission 450 nm.
NOTES (numbers refer to Sequence numbers above)
1. 3 µL of 333.33 nM GPX4 and 0.016% BSA in assay buffer (50 mM Tris-HCl, 2 mM EDTA (pH 7.5), 150 mM NaCl) was added to columns 3-48 of 1536-well plates using a BioRAPTR Flying Reagent Dispenser (Let's Go Robotics (LGR), Carlsbad, CA). A no-enzyme control (0.01% BSA in TES assay buffer) was added to columns 1-2.
2. 25 nL, library and DMSO controls were added to each well with a pin tool (Kalypsys).
3. The assay plates were incubated for 30 minutes at room temperature.
4. 1 µL of master mix (500 nM glutathione reductase (GR), 5 mM reduced glutathione (GSH), 2.5 mM NADPH in assay buffer) was added.
5. 1 µL of cumene hydroperoxide (CHP) ([2.5 mM] in 50% EtOH) was then added within 5 minutes to initiate the reaction. Final concentrations were: 200 nM GPX4, 1 mM GSH, 0.5 mM CHP, 0.5 mM NADPH, 100 nM GR, 0.01% BSA.
6. Initial fluorescence readout (t=0) at 340/450 nm was measured using a ViewLux multimodal detector (PerkinElmer, Waltham, MA).
8. Endpoint fluorescence readout (t=15) at 340/450 nm was measured 15 min after room temperature incubation.
With O=C(c1ccc(OCCCc2cnc[nH]2)cc1)C1CC1 the Potency was “inactive”. For CCOc1ccc2nc(S(N)(=O)=O)sc2c1, the Potency was “inactive”. In the case of O=C(O)CNC(=O)C(CS)Cc1ccccc1 (stereo not given), the Potency is reported as “inactive”. With Cc1ccc(C(=O)c2ccc(CC(=O)O)n2C)cc1 the Potency was “inactive”. For COc1ccccc1CNCCCCCCNCCCCCCCCNCCCCCCNCc1ccccc1OC, the Potency was “inactive”. In the case of O=C(O)CC[C@@H](C(=O)O)N1C(=O)c2ccccc2C1=O, the Potency is reported as “inactive”. In the case of Oc1cc2c(cc1O)CN(C(=S)NCCc1ccc(Cl)cc1)CCC2, the Potency is reported as “inactive”. With CCCSc1ccc2nc(NC(=O)OC)[nH]c2c1 the Potency was “inactive”. CC(=O)SCC(CC(=O)c1ccc(C)cc1)C(=O)O (stereo not given) was tested, and the Potency was “inactive”. CCCCCCCCCCCCCCCCCC(=O)OC(CC(=O)O)C[N+](C)(C)C (stereo not given) was tested, and the Potency was “inactive”. For Cc1cc(NC2CCCCC2)nc(-n2nc(C)cc2C)n1, the Potency was “inactive”. In the case of N=c1ccn2c(n1)O[C@H]1[C@H](O)[C@@H](CO)O[C@H]12, the Potency is reported as “inactive”. In the case of O=S(=O)(c1cccc2c(I)cccc12)N1CCCNCC1, the Potency is reported as “inactive”. Clc1ccc(N2CCN(Cc3c[nH]c4ncccc34)CC2)cc1 was tested, and the Potency was “inactive”. Nc1nc(Nc2ccccc2)nc2c1ncn2[C@@H]1O[C@H](CO)[C@@H](O)[C@H]1O was tested, and the Potency was “inactive”. For Nc1cc(-c2ccncc2)c[nH]c1=O, the Potency was “inactive”. With CC(C)CC(NP(=O)(O)O[C@@H]1O[C@@H](C)[C@H](O)[C@@H](O)[C@H]1O)C(=O)NC(Cc1c[nH]c2ccccc12)C(=O)O (stereo not given in full) the Potency was “inactive”. For CSc1ccccc1N1CCN(CCCCCC(=O)NC2CCCc3ccccc32)CC1 (stereo not given), the Potency was “inactive”. With Cc1ccc(S(=O)(=O)/C=C/C#N)cc1 the Potency was “inactive”. With Nc1nc2ccc(Cl)cc2n2c(-c3ccccc3)nnc12 the Potency was “inactive”. In the case of c1ccc2sc(SN3CCOCC3)nc2c1, the Potency is reported as “inactive”. With COc1cccc(OC)c1OCCNCC1COc2ccccc2O1 (stereo not given) the Potency was “inactive”. With COc1ccc(C(=O)/C(Cc2cc(OC)c(OC)c(OC)c2)=C(\C(=O)O)c2ccc3c(c2)OCO3)cc1 the Potency was “inactive”. COC(=O)C1=C(C)NC(C)=C(C(=O)OCC(C)=O)C1c1ccccc1[N+](=O)[O-] (stereo not given) was tested, and the Potency was “inactive”. COc1cc(SC)ccc1C(=O)N1CCC(Cc2ccccc2)CC1 was tested, and the Potency was “inactive”. CC(C)c1cccc(C(C)C)c1N1C(=O)c2ccc(O)cc2C1=O was tested, and the Potency was “inactive”. In the case of S=c1[nH]c(-c2ccccc2)cn1-c1ccccc1, the Potency is reported as “inactive”. In the case of CCNC(=O)[C@H]1O[C@@H](n2cnc3c(N)nc(NCCc4ccc(CCC(=O)O)cc4)nc32)[C@H](O)[C@@H]1O, the Potency is reported as “inactive”. CNCC[C@H](Oc1ccc(C(F)(F)F)cc1)c1ccccc1 was tested, and the Potency was “inactive”. For COc1cc2c3cc1Oc1cc(ccc1O)C[C@@H]1c4c(cc(OC)c(O)c4Oc4ccc(cc4)C[C@@H]3N(C)CC2)CC[N+]1(C)C, the Potency was “inactive”. NCCCCCCCCCCN was tested, and the Potency was “inactive”. CC1OC1P(=O)(O)O (stereo not given) was tested, and the Potency was “inactive”. In the case of CC1CN(S(=O)(=O)c2cccc3cnccc23)CCN1 (stereo not given), the Potency is reported as “inactive”. With Cc1ccc2c(n1)Oc1ccc(C(C)C(=O)OCC(=O)N(C)C)cc1C2 (stereo not given) the Potency was “inactive”. In the case of C[C@H](O)[C@H](O)[C@H]1CNc2nc(N)[nH]c(=O)c2N1, the Potency is reported as 20.2 µM (active). In the case of O=[N+]([O-])c1ccc(CNc2nc(NCc3cccc(C(F)(F)F)c3)nc3nc[nH]c23)cc1, the Potency is reported as “inactive”. For CN1CCc2cc(NC(=O)Nc3cccnc3)ccc21, the Potency was “inactive”. COc1cc(NC(C)CCCN)c2ncccc2c1 (stereo not given) was tested, and the Potency was “inactive”. With O=C1NCc2c1c1c3ccccc3[nH]c1c1[nH]c3ccccc3c21 the Potency was “inactive”. With COc1ccc(Br)cc1S(=O)(=O)NC(=O)/C=C/c1ccccc1Cc1ccc2ccccc2c1 the Potency was “inactive”.
